Measured values reported in PubChem BioAssay (EPA / NIEHS).
The source made the active and inactive calls. How the source made its calls: active means hit-call score of the fitted dose curve at least 0.9, where 1 is the maximum; inactive means score below 0.9.

Read-out: flavin-containing dimethylaniline monooxygenases 3 (FMO3), FMO3 (gene 2328)
Assay: LTEA_HepaRG_FMO3: Life Technologies and Expression Analysis (LTEA) Assay for flavin-containing dimethylaniline monooxygenases 3 (FMO3) using HepaRG (AID 2283453);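 on AC50: differentiated human HepaRG liver cells in serum-free induction medium; FMO3 transcript by TaqMan qRT-PCR normalized to ACTB GAPDH and POLR2A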
Conditions: mRNA level, 48 h; actives raise or lower the signal
Method in brief: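 HepaRG, 48 h exposure, 8-pt half-log series from 100 uM, 0.5% DMSO vehicle, duplicates; FMO3 transcript by Fluidigm TaqMan qRT-PCR, housekeeping-normalized; gain/loss fit vs DMSO.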

outcome, inactive:
CCCCCCCCO
CC(=O)c1ccc2c(c1)[C@H](NC(=O)c1ccc(F)cc1)[C@@H](O)C(C)(C)O2
CC1(C)C(=O)N(Br)C(=O)N1Br
CCNc1ccccc1
COc1ccc(/C=C/S(=O)(=O)NC(=O)c2ccc(C)cc2Cl)cc1
CC(C)CCO
O=C(O)CCN(C1(C(=O)NO)CCCC1)S(=O)(=O)c1ccc(Oc2ccc(F)cc2)cc1
C=CC(=C)CCC=C(C)C
CC(O)CN(CCN(CC(C)O)CC(C)O)CC(C)O (centres undefined)
O=C(O)CC(O)C(=O)O (centres undefined)
O=C(O)c1cc(N=Nc2ccc(S(=O)(=O)Nc3ccccn3)cc2)ccc1O
C[C@](N)(Cc1ccc(O)c(O)c1)C(=O)O
On1ccccc1=S
Cn1c(=O)c2c(ncn2C)n(C)c1=O
CCCCCCc1ccc(O)cc1O
Nc1nc2ncc(CNc3ccc(C(=O)N[C@@H](CCC(=O)O)C(=O)O)cc3)nc2c(=O)[nH]1
CC(C)CC(C)(O)C#CC(C)(O)CC(C)C (centres undefined)
CCOC(=O)COc1ccc2c(c1)CC(NCC(O)c1cccc(Cl)c1)CC2 (centres undefined)
CC1=CC(=O)CC(C)(C)C1
CC[C@H]1OC(=O)[C@H](C)[C@@H](O[C@H]2C[C@@](C)(OC)[C@@H](O)[C@H](C)O2)[C@H](C)[C@@H](O[C@@H]2O[C@H](C)C[C@H](N(C)C)[C@H]2O)[C@](C)(O)C[C@@H](C)C(=O)[C@H](C)[C@@H](O)[C@]1(C)O
CCOC(=O)c1ccc(C2CCC(NC[C@H](O)COc3ccc(O)c(NS(C)(=O)=O)c3)CC2)cc1 (some centres undefined)
Cc1ccc(C)c(O)c1
CCOCCO
CC(=O)OC[C@H]1O[C@@](COC(C)=O)(O[C@H]2O[C@H](COC(C)=O)[C@@H](OC(C)=O)[C@H](OC(C)=O)[C@H]2OC(C)=O)[C@@H](OC(C)=O)[C@@H]1OC(C)=O

AC50, active:
CCCN(C1CCN(C(=O)C2CCNCC2)CC1)[C@@H]1CCc2ccc(OC)cc2C1 57.5 µM
CCc1cc(SCc2sc(-c3ccc(C(F)(F)F)cc3)nc2CN2CCN(c3ccc(OC)cc3)CC2)ccc1OCC(=O)O 5.55 µM
CCOc1cccc(-n2cc(C(=O)N3CCN(c4cc(C(=O)O)c5ccccc5c4)CC3)nc2-c2ccc(C)cc2)c1 33.1 µM
O=C(OC[C@H]1O[C@@H](OC(=O)c2cc(O)c(O)c(OC(=O)c3cc(O)c(O)c(O)c3)c2)[C@H](OC(=O)c2cc(O)c(O)c(OC(=O)c3cc(O)c(O)c(O)c3)c2)[C@@H](OC(=O)c2cc(O)c(O)c(OC(=O)c3cc(O)c(O)c(O)c3)c2)[C@@H]1OC(=O)c1cc(O)c(O)c(OC(=O)c2cc(O)c(O)c(O)c2)c1)c1cc(O)c(O)c(OC(=O)c2cc(O)c(O)c(O)c2)c1 9.23 µM
COc1ccc2sc(C(=O)Nc3nnn[nH]3)c(OC(C)C)c2c1 10.9 µM
